From the supplement of paper PMC9492666
Counter-ions that a name gives are not always drawn.

How the values were obtained:
HCC1937 = assay: relative cell viability, compound + erastin, vs DMSO (fraction of DMSO control); higher = less growth inhibition; settings: 72 h
MDA-MB-231 = assay: as above; settings: 72 h
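Also: viability read by CCK-8 kit in 96-well plates, part of a combination screen pairing lipid-metabolism-targeting compounds with erastin.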

Row | SMILES | relative cell viability (HCC1937) | relative cell viability (MDA-MB-231)
1 | O=C(NCCN1CCC2(CC1)C(=O)NCN2c1ccccc1)c1ccc2ccccc2c1 + CCOc1ccccc1-n1c(C(C)N2CCN(C(=O)COc3ccc(Cl)cc3)CC2)nc2ccccc2c1=O [erastin] | 0.392 | 0.589
2 | O=C(Nc1cnccc1Cl)N1CCN(Cc2ccc3c(c2)OC(F)(F)O3)CC1 + CCOc1ccccc1-n1c(C(C)N2CCN(C(=O)COc3ccc(Cl)cc3)CC2)nc2ccccc2c1=O [erastin] | 0.486 | 0.646
3 | CC(C)OC(=O)C(C(=O)OC(C)C)=C1SC=CS1 [Malotilate] + CCOc1ccccc1-n1c(C(C)N2CCN(C(=O)COc3ccc(Cl)cc3)CC2)nc2ccccc2c1=O [erastin] | 0.459 | 0.644
4 | O=S(=O)(Nc1ccc(C(O)(C(F)(F)F)C(F)(F)F)cc1)c1cccs1 + CCOc1ccccc1-n1c(C(C)N2CCN(C(=O)COc3ccc(Cl)cc3)CC2)nc2ccccc2c1=O [erastin] | 0.652 | 0.568
5 | COC(=O)CN(c1ccc(CN(c2ccc(OCc3ccc(C)cc3)c(C(=O)OC)c2)S(=O)(=O)Cc2ccccc2)cc1)S(C)(=O)=O + CCOc1ccccc1-n1c(C(C)N2CCN(C(=O)COc3ccc(Cl)cc3)CC2)nc2ccccc2c1=O [erastin] | 0.624 | 0.643
6 | C=C[C@H]1CN2CC[C@H]1C[C@@H]2[C@@H](O)c1ccnc2ccc(OC)cc12 [Quinidine sulfate] + CCOc1ccccc1-n1c(C(C)N2CCN(C(=O)COc3ccc(Cl)cc3)CC2)nc2ccccc2c1=O [erastin] | 0.7 | 0.398
7 | O=C1/C(=C/c2cccs2)CC/C1=C\c1cccs1 + CCOc1ccccc1-n1c(C(C)N2CCN(C(=O)COc3ccc(Cl)cc3)CC2)nc2ccccc2c1=O [erastin] | 0.514 | 0.658
8 | CC1(C)C[C@H]2C3=CC[C@@H]4[C@@]5(C)CC[C@H](O)[C@@](C)(CO)[C@@H]5CC[C@@]4(C)[C@]3(C)C[C@H](O)[C@@]2(CO)[C@@H](O)[C@@H]1O [Gymnemagenin] + CCOc1ccccc1-n1c(C(C)N2CCN(C(=O)COc3ccc(Cl)cc3)CC2)nc2ccccc2c1=O [erastin] | 0.918 | 0.785
9 | COc1ccc(-c2coc3cc(OC)ccc3c2=O)cc1 [4',7-Dimethoxyisoflavone] + CCOc1ccccc1-n1c(C(C)N2CCN(C(=O)COc3ccc(Cl)cc3)CC2)nc2ccccc2c1=O [erastin] | 0.313 | 0.427
10 | CCOC(=O)C(C)(C)Oc1ccc(Cl)cc1 [Clofibrate] + CCOc1ccccc1-n1c(C(C)N2CCN(C(=O)COc3ccc(Cl)cc3)CC2)nc2ccccc2c1=O [erastin] | 0.801 | 0.653
11 | CC(C)C1=CC2=CC[C@@H]3[C@](C)(CCC[C@@]3(C)C(=O)O)[C@H]2CC1 [Abietic Acid] + CCOc1ccccc1-n1c(C(C)N2CCN(C(=O)COc3ccc(Cl)cc3)CC2)nc2ccccc2c1=O [erastin] | 0.673 | 1.04
12 | O=C(Nc1ccncc1)c1cc([N+](=O)[O-])ccc1Cl + CCOc1ccccc1-n1c(C(C)N2CCN(C(=O)COc3ccc(Cl)cc3)CC2)nc2ccccc2c1=O [erastin] | 0.47 | 0.726
13 | COc1cc(N2CCN(C)CC2)ccc1Nc1ncc2c(n1)N(C)c1ccccc1C(=O)N2 + CCOc1ccccc1-n1c(C(C)N2CCN(C(=O)COc3ccc(Cl)cc3)CC2)nc2ccccc2c1=O [erastin] | 0.365 | 0.788
14 | O=C(O)C(=O)Nc1sc2c(c1C(=O)O)CCNC2 + CCOc1ccccc1-n1c(C(C)N2CCN(C(=O)COc3ccc(Cl)cc3)CC2)nc2ccccc2c1=O [erastin] | 0.755 | 0.635
15 | O=C(Oc1ccc([N+](=O)[O-])cc1)N1CCN(Cc2cccc(Oc3ccccc3)c2)CC1 + CCOc1ccccc1-n1c(C(C)N2CCN(C(=O)COc3ccc(Cl)cc3)CC2)nc2ccccc2c1=O [erastin] | 0.199 | 0.312
16 | Cc1nc2ccc(C(=O)N3CCC4(CC3)CC(=O)c3c(cnn3C(C)C)C4)cc2[nH]1 + CCOc1ccccc1-n1c(C(C)N2CCN(C(=O)COc3ccc(Cl)cc3)CC2)nc2ccccc2c1=O [erastin] | 0.619 | 0.733
17 | C=C(C)[C@@H]1CCC2=CC(=O)C[C@@H](C)[C@]2(C)C1 [Nootkatone] + CCOc1ccccc1-n1c(C(C)N2CCN(C(=O)COc3ccc(Cl)cc3)CC2)nc2ccccc2c1=O [erastin] | 0.577 | 0.706
18 | Cc1ccc(C)c(OCCCC(C)(C)C(=O)O)c1 [Gemfibrozil] + CCOc1ccccc1-n1c(C(C)N2CCN(C(=O)COc3ccc(Cl)cc3)CC2)nc2ccccc2c1=O [erastin] | 0.688 | 0.941
19 | O=S(=O)(c1ccccc1)N(CC(F)(F)F)c1ccc(C(O)(C(F)(F)F)C(F)(F)F)cc1 + CCOc1ccccc1-n1c(C(C)N2CCN(C(=O)COc3ccc(Cl)cc3)CC2)nc2ccccc2c1=O [erastin] | 0.835 | 0.45

Row | SMILES | relative cell viability (HCC1937) | relative cell viability (MDA-MB-231)
20 | Cc1c(C(=O)Nc2ccc(CO)cc2)nnn1Cc1ccc(Cl)c(Cl)c1 + CCOc1ccccc1-n1c(C(C)N2CCN(C(=O)COc3ccc(Cl)cc3)CC2)nc2ccccc2c1=O [erastin] | 0.684 | 0.733
21 | Cc1cc(C)c(S(=O)(=O)N(CCc2cccc(Br)c2)Cc2ccc(-c3cccc(S(C)(=O)=O)c3)cc2)c(C)c1 + CCOc1ccccc1-n1c(C(C)N2CCN(C(=O)COc3ccc(Cl)cc3)CC2)nc2ccccc2c1=O [erastin] | 0.537 | 0.777
22 | CC(C)(Oc1ccc(Cl)cc1)C(=O)O [Clofibric acid] + CCOc1ccccc1-n1c(C(C)N2CCN(C(=O)COc3ccc(Cl)cc3)CC2)nc2ccccc2c1=O [erastin] | 0.923 | 0.592
23 | CSc1ccc(C(=O)/C=C/c2cc(C)c(OC(C)(C)C(=O)O)c(C)c2)cc1 [Elafibranor] + CCOc1ccccc1-n1c(C(C)N2CCN(C(=O)COc3ccc(Cl)cc3)CC2)nc2ccccc2c1=O [erastin] | 0.858 | 0.602
24 | O=C(CC(C(=O)O)c1c[nH]c2ccccc12)c1ccc(F)cc1F (centres undefined) [Mitochonic acid 5] + CCOc1ccccc1-n1c(C(C)N2CCN(C(=O)COc3ccc(Cl)cc3)CC2)nc2ccccc2c1=O [erastin] | 0.931 | 1
25 | OC[C@H]1O[C@@H](Oc2cc(O)cc(/C=C/c3ccc(O)cc3)c2)[C@H](O)[C@@H](O)[C@@H]1O [Polydatin] + CCOc1ccccc1-n1c(C(C)N2CCN(C(=O)COc3ccc(Cl)cc3)CC2)nc2ccccc2c1=O [erastin] | 0.78 | 0.601
26 | CCN(CC)c1ccc(C=NNC(=O)c2ccncc2)c(O)c1 + CCOc1ccccc1-n1c(C(C)N2CCN(C(=O)COc3ccc(Cl)cc3)CC2)nc2ccccc2c1=O [erastin] | 0.254 | 0.677
27 | CC(C)Cc1ccc([C@H](C)C(=O)O)cc1 [Dexibuprofen] + CCOc1ccccc1-n1c(C(C)N2CCN(C(=O)COc3ccc(Cl)cc3)CC2)nc2ccccc2c1=O [erastin] | 0.901 | 0.642
28 | COc1ccc(CN2CCC(c3ccc4nc(C(=O)N5CCN(Cc6ccc(C(F)(F)F)cc6)CC5)[nH]c4c3)CC2)cn1 + CCOc1ccccc1-n1c(C(C)N2CCN(C(=O)COc3ccc(Cl)cc3)CC2)nc2ccccc2c1=O [erastin] | 0.569 | 0.585
29 | O=C(Nc1ccccc1)N1CCN(c2nc(-c3ccccc3)ns2)CC1 + CCOc1ccccc1-n1c(C(C)N2CCN(C(=O)COc3ccc(Cl)cc3)CC2)nc2ccccc2c1=O [erastin] | 0.559 | 0.353
30 | CN1c2ccccc2C(=O)Nc2cnc(Nc3ccc(N4CCC(O)CC4)cc3)nc21 + CCOc1ccccc1-n1c(C(C)N2CCN(C(=O)COc3ccc(Cl)cc3)CC2)nc2ccccc2c1=O [erastin] | 0.205 | 0.644
31 | O=c1oc2ccccc2cc1O [3-Hydroxycoumarin] + CCOc1ccccc1-n1c(C(C)N2CCN(C(=O)COc3ccc(Cl)cc3)CC2)nc2ccccc2c1=O [erastin] | 0.61 | 0.741
32 | c1cc(-c2cnn3cc(-c4ccc(OCCN5CCCCC5)cc4)cnc23)ccn1 [Dorsomorphin] + CCOc1ccccc1-n1c(C(C)N2CCN(C(=O)COc3ccc(Cl)cc3)CC2)nc2ccccc2c1=O [erastin] | 0.137 | 0.405
33 | O=C(/C=C/c1ccc(/C=C/C(=O)Nc2ccc(C3=NCCN3)cc2)cc1)Nc1ccc(C2=NCCN2)cc1 + CCOc1ccccc1-n1c(C(C)N2CCN(C(=O)COc3ccc(Cl)cc3)CC2)nc2ccccc2c1=O [erastin] | 0.554 | 0.346
34 | Cc1nc2ccc(NCc3cccc(C(F)(F)F)c3)cc2n(CCNC(=O)CO)c1=O + CCOc1ccccc1-n1c(C(C)N2CCN(C(=O)COc3ccc(Cl)cc3)CC2)nc2ccccc2c1=O [erastin] | 0.618 | 0.89
35 | COC(=O)c1cc(Cl)c(O)c(S(=O)(=O)Nc2cc(-c3ccccc3)c(F)cc2F)c1 + CCOc1ccccc1-n1c(C(C)N2CCN(C(=O)COc3ccc(Cl)cc3)CC2)nc2ccccc2c1=O [erastin] | 0.728 | 0.806
36 | O=C(O)CCCc1cc2cc(Cl)ccc2n1S(=O)(=O)c1ccc2ncsc2c1 [Lanifibranor] + CCOc1ccccc1-n1c(C(C)N2CCN(C(=O)COc3ccc(Cl)cc3)CC2)nc2ccccc2c1=O [erastin] | 0.672 | 0.886
37 | CC(C)(Oc1ccc(C(=O)c2ccc(Cl)cc2)cc1)C(=O)O [Choline Fenofibrate] + CCOc1ccccc1-n1c(C(C)N2CCN(C(=O)COc3ccc(Cl)cc3)CC2)nc2ccccc2c1=O [erastin] | 0.848 | 0.662
